Test results published in publication PMC11062922 (Nature Chemical Biology, 2023).
Like-named read-outs stand apart in the source and are kept apart here.

Assays:
[1] = system: CHEK1; settings: read-out: apparent Kd, n = 1
[2] = system: ERN1; settings: read-out: apparent Kd, n = 1

For Lestaurtinib, the potency estimated from few doses ([1]; compound concentrations:100 nM and 1000 nM (sheet 'Lestaurtinib' of Supplementary Table 1),run:Lestaurtinib_02601_R1,Plate:MR018) was 0.098 µM, the potency estimated from few doses ([1]; compound concentrations:100 nM and 1000 nM (sheet 'Lestaurtinib' of Supplementary Table 1),run:Lestaurtinib_02601_R3,Plate:MR018) was 0.0788 µM and the potency estimated from few doses ([1]; compound concentrations:100 nM and 1000 nM (sheet 'Lestaurtinib' of Supplementary Table 1),run:Lestaurtinib_02606_R1,Plate:MR019) was 0.0885 µM. For the same substance, the potency estimated from few doses ([1]; compound concentrations:100 nM and 1000 nM (sheet 'Lestaurtinib' of Supplementary Table 1),run:Lestaurtinib_02606_R2,Plate:MR019) was 0.0741 µM, the potency estimated from few doses ([1]; compound concentrations:100 nM and 1000 nM (sheet 'Lestaurtinib' of Supplementary Table 1),run:Lestaurtinib_02606_R3,Plate:MR019) was 0.097 µM and the potency estimated from few doses ([1]; compound concentrations:100 nM and 1000 nM (sheet 'Lestaurtinib' of Supplementary Table 1),run:Lestaurtinib_02624_R2,Plate:MR020) was 0.093 µM. For the same substance, the potency estimated from few doses ([1]; compound concentrations:100 nM and 1000 nM (sheet 'Lestaurtinib' of Supplementary Table 1),run:Lestaurtinib_02624_R3,Plate:MR020) was 0.079 µM, the potency estimated from few doses ([1]; compound concentrations:100 nM and 1000 nM (sheet 'Lestaurtinib' of Supplementary Table 1),run:Lestaurtinib_02724_R3,Plate:MR021) was 0.092 µM and the potency estimated from few doses ([1]; compound concentrations:100 nM and 1000 nM (sheet 'Lestaurtinib' of Supplementary Table 1),run:Lestaurtinib_02741_R1,Plate:MR023) was 0.088 µM. The potency estimated from few doses ([1]; compound concentrations:100 nM and 1000 nM (sheet 'Lestaurtinib' of Supplementary Table 1),run:Lestaurtinib_02748_R1,Plate:MR024) was 0.0695 µM, the potency estimated from few doses ([1]; compound concentrations:100 nM and 1000 nM (sheet 'Lestaurtinib' of Supplementary Table 1),run:Lestaurtinib_02748_R3,Plate:MR024) was 0.0801 µM and the potency estimated from few doses ([1]; compound concentrations:100 nM and 1000 nM (sheet 'Lestaurtinib' of Supplementary Table 1),run:Lestaurtinib_02752_R1,Plate:MR025) was 0.0755 µM. It also gave a potency estimated from few doses ([1]; compound concentrations:100 nM and 1000 nM (sheet 'Lestaurtinib' of Supplementary Table 1),run:Lestaurtinib_02765_R2,Plate:MR026) of 0.0987 µM, a potency estimated from few doses ([1]; compound concentrations:100 nM and 1000 nM (sheet 'Lestaurtinib' of Supplementary Table 1),run:Lestaurtinib_02765_R3,Plate:MR026) of 0.0755 µM and a potency estimated from few doses ([1]; compound concentrations:100 nM and 1000 nM (sheet 'Lestaurtinib' of Supplementary Table 1),run:Lestaurtinib_02766_R1,Plate:MR027) of 0.092 µM. For the same substance, the potency estimated from few doses ([1]; compound concentrations:100 nM and 1000 nM (sheet 'Lestaurtinib' of Supplementary Table 1),run:Lestaurtinib_02766_R2,Plate:MR027) was 0.0712 µM, the potency estimated from few doses ([1]; compound concentrations:100 nM and 1000 nM (sheet 'Lestaurtinib' of Supplementary Table 1),run:Lestaurtinib_02766_R3,Plate:MR027) was 0.0827 µM and the potency estimated from few doses ([1]; compound concentrations:100 nM and 1000 nM (sheet 'Lestaurtinib' of Supplementary Table 1),run:Lestaurtinib_02768_R1,Plate:MR028) was 0.0827 µM. For the same substance, the potency estimated from few doses ([1]; compound concentrations:100 nM and 1000 nM (sheet 'Lestaurtinib' of Supplementary Table 1),run:Lestaurtinib_02768_R3,Plate:MR028) was 0.0861 µM, the potency estimated from few doses ([1]; compound concentrations:100 nM and 1000 nM (sheet 'Lestaurtinib' of Supplementary Table 1),run:Lestaurtinib_02795_R1,Plate:MR022) was 0.0895 µM and the potency estimated from few doses ([1]; compound concentrations:100 nM and 1000 nM (sheet 'Lestaurtinib' of Supplementary Table 1),run:Lestaurtinib_02795_R2,Plate:MR022) was 0.0802 µM. It also gave a potency estimated from few doses ([1]; compound concentrations:100 nM and 1000 nM (sheet 'Lestaurtinib' of Supplementary Table 1),run:Lestaurtinib_02795_R3,Plate:MR022) of 0.211 µM, a potency estimated from few doses ([1]; compound concentrations:100 nM and 1000 nM (sheet 'Lestaurtinib' of Supplementary Table 1),run:Lestaurtinib_02802_R1,Plate:MR029) of 0.0843 µM and a potency estimated from few doses ([1]; compound concentrations:100 nM and 1000 nM (sheet 'Lestaurtinib' of Supplementary Table 1),run:Lestaurtinib_02802_R2,Plate:MR029) of 0.0916 µM. It also gave a potency estimated from few doses ([1]; compound concentrations:100 nM and 1000 nM (sheet 'Lestaurtinib' of Supplementary Table 1),run:Lestaurtinib_02802_R3,Plate:MR029) of 0.0916 µM, a potency estimated from few doses ([1]; compound concentrations:100 nM and 1000 nM (sheet 'Lestaurtinib' of Supplementary Table 1),run:Lestaurtinib_02896_R1,Plate:MR030) of 0.0737 µM and a potency estimated from few doses ([1]; compound concentrations:100 nM and 1000 nM (sheet 'Lestaurtinib' of Supplementary Table 1),run:Lestaurtinib_02896_R2,Plate:MR030) of 0.07 µM. It also gave a potency estimated from few doses ([1]; compound concentrations:100 nM and 1000 nM (sheet 'Lestaurtinib' of Supplementary Table 1),run:Lestaurtinib_02896_R3,Plate:MR030) of 0.0667 µM, a potency estimated from few doses ([1]; compound concentrations:100 nM and 1000 nM (sheet 'Lestaurtinib' of Supplementary Table 1),run:Lestaurtinib_03172_R2,Plate:MR031) of 0.0835 µM and a potency estimated from few doses ([1]; compound concentrations:100 nM and 1000 nM (sheet 'Lestaurtinib' of Supplementary Table 1),run:Lestaurtinib_03172_R3,Plate:MR031) of 0.0943 µM. It also gave a potency estimated from few doses ([1]; compound concentrations:100 nM and 1000 nM (sheet 'Lestaurtinib' of Supplementary Table 1),run:Lestaurtinib_03260_R3,Plate:MR033) of 0.0679 µM, a potency estimated from few doses ([2]; compound concentrations:100 nM and 1000 nM (sheet 'Lestaurtinib' of Supplementary Table 1),run:Lestaurtinib_02339_R1,Plate:MR001) of 0.0979 µM and a potency estimated from few doses ([2]; compound concentrations:100 nM and 1000 nM (sheet 'Lestaurtinib' of Supplementary Table 1),run:Lestaurtinib_02339_R2,Plate:MR001) of 0.0658 µM. For the same substance, the potency estimated from few doses ([2]; compound concentrations:100 nM and 1000 nM (sheet 'Lestaurtinib' of Supplementary Table 1),run:Lestaurtinib_02339_R3,Plate:MR001) was 0.047 µM, the potency estimated from few doses ([2]; compound concentrations:100 nM and 1000 nM (sheet 'Lestaurtinib' of Supplementary Table 1),run:Lestaurtinib_02364_R1,Plate:MR002) was 0.0752 µM and the potency estimated from few doses ([2]; compound concentrations:100 nM and 1000 nM (sheet 'Lestaurtinib' of Supplementary Table 1),run:Lestaurtinib_02364_R2,Plate:MR002) was 0.0582 µM. It also gave a potency estimated from few doses ([2]; compound concentrations:100 nM and 1000 nM (sheet 'Lestaurtinib' of Supplementary Table 1),run:Lestaurtinib_02367_R1,Plate:MR003) of 0.0834 µM, a potency estimated from few doses ([2]; compound concentrations:100 nM and 1000 nM (sheet 'Lestaurtinib' of Supplementary Table 1),run:Lestaurtinib_02367_R3,Plate:MR003) of 0.0761 µM and a potency estimated from few doses ([2]; compound concentrations:100 nM and 1000 nM (sheet 'Lestaurtinib' of Supplementary Table 1),run:Lestaurtinib_02381_R1,Plate:MR004) of 0.0442 µM. For the same substance, the potency estimated from few doses ([2]; compound concentrations:100 nM and 1000 nM (sheet 'Lestaurtinib' of Supplementary Table 1),run:Lestaurtinib_02381_R2,Plate:MR004) was 0.058 µM, the potency estimated from few doses ([2]; compound concentrations:100 nM and 1000 nM (sheet 'Lestaurtinib' of Supplementary Table 1),run:Lestaurtinib_02407_R1,Plate:MR005) was 0.0747 µM and the potency estimated from few doses ([2]; compound concentrations:100 nM and 1000 nM (sheet 'Lestaurtinib' of Supplementary Table 1),run:Lestaurtinib_02407_R3,Plate:MR005) was 0.0658 µM.
